Most compounds without a hit are left out; they make up all but 1.6% or so of the library.
KCNQ2 pot – KCNQ2 (rat) channel potentiation; O88943; CHO-K1 KCNQ2, FluxOR thallium flux fluorescence; stronger effect = higher value; B-score at 10 µM; hit rate 0.54% among 310,000; AID 2239;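 active = fluorescence ratio B-score at least 3 SD of library B-scores, with initial fluorescence B-score within 3 of them, cut at about 5.3 in these data; same plate scores as AID 2156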;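 note: B-score of peak minus minimum over baseline fluorescence ratio after K+ and Tl+ stimulus; positive B-score means potentiation of KCNQ2 with more thallium influx and brighter signal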
Target sequence (O88943 whole entry, looked up): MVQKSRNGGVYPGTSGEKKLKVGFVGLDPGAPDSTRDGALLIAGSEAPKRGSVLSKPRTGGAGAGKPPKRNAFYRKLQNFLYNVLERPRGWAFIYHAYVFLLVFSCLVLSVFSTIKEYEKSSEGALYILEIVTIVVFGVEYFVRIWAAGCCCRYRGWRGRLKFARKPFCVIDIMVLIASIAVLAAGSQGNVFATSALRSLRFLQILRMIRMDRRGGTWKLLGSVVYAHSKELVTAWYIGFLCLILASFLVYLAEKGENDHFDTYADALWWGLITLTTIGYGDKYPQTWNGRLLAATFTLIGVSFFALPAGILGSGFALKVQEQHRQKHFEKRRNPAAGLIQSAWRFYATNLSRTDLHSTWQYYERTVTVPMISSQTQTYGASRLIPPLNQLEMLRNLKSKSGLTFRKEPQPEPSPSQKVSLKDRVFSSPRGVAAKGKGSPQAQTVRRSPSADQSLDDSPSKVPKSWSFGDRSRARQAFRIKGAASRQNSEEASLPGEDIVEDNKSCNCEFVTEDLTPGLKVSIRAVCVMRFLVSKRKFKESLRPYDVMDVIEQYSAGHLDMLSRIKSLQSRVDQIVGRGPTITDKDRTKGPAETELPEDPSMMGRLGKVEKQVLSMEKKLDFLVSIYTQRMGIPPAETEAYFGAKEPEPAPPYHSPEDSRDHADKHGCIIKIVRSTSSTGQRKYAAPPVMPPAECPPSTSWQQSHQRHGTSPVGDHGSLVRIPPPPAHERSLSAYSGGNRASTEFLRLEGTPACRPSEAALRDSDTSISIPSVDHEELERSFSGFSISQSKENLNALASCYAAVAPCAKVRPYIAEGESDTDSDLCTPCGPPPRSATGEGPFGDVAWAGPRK
KCNQ2 block – blocks the rat KCNQ2 potassium channel. O88943. CHO-K1 KCNQ2, FluxOR thallium flux, 20 min; stronger effect = lower value. B-score at 10 µM. hit rate 1.1% among 310,000. AID 2156;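 active = fluorescence ratio B-score at most minus 3 library SDs, with starting brightness B-score within 2 library SDs, cut at about -5.5 in these data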
* hit, by the source's call; i = inactive; / = not tested or not shown.

SMILES | KCNQ2 pot | KCNQ2 block
O=C(OCC(=O)N(CCc1ccccc1)Cc1ccccc1)c1cccc(O)c1 | / | i
CC12CCC(c3c(C(=O)Nc4nccs4)nn(-c4ccccc4)c31)C2(C)C (centres undefined) | -8.29 | -8.29*
Cc1ccc(C(=O)Nc2ccccc2-c2ccccc2)cc1[N+](=O)[O-] | / | i
COc1ccc(OC)c(-c2cc(C(=O)NC3CCCC3)c3ccccc3n2)c1 | -6.07 | -6.07*
c1cc2cc(-c3c(-c4ccc5c(c4)OCO5)noc3-c3ccsc3)ccc2[nH]1 | / | i
O=C(CNC(=O)c1nc[nH]c1C(=O)N1CCN(c2ccccc2)CC1)OCc1ccccc1 | / | i
CC(=O)N1c2ccc3ccccc3c2C(C)CC12CCCCC2 (centres undefined) | -6.63 | -6.63*
CCOC(=O)N1CCN(S(=O)(=O)c2cc(OCC(=O)NC3CCCCC3)c(C)cc2Cl)CC1 | 0.18 | i
O=C(CSc1nnc(-c2cccnc2)n1Cc1ccco1)c1ccc2ccccc2c1 | / | i
Clc1ccc(COn2c(-c3ccc(Cl)cc3)nc3ccccc32)cc1 | / | i
COc1ccc(S(=O)(=O)N2CCCCCC2)cc1C(=O)N1CCN(c2ccccc2O)CC1 | / | i
COc1ccccc1C(=O)Nc1c(C(=O)N(CCN(C)C)Cc2ccco2)oc2ccccc12 | -6.98 | -6.98*
NS(=O)(=O)c1ccc(CCNC(c2ccccc2)c2ccccc2)cc1 | 0.51 | i
Cc1ccc(-c2noc(CN(C(=O)CCN3C(=O)c4ccccc4C3=O)C(C)C)n2)cc1 | -5.71 | -5.71*
O=C(CCC(=O)N1CCOc2ccc(Cl)cc21)NCCCN1CCN(c2ccccc2F)CC1 | 1.06 | i
Cc1ccc(NC(=O)NC2=N/C(=C(/C#N)C(=O)N3CCCC3)c3ccccc32)cc1 | -6.98 | -6.98*
Cn1nc(-c2ccccn2)nc2c(=O)n(C)c(=O)nc1-2 | 7.4* | i
Cc1sc2ncnc(N3CCC(C(=O)N(CC(C)C)c4nc5ccccc5s4)CC3)c2c1C | -6.24 | -6.24*
O=C(/C=C/c1ccccc1)c1ccc2c(c1)OCO2 | / | i
C/C(=N\OCc1nc2ccccc2c(=O)n1/N=C/c1cc(C)cc([N+](=O)[O-])c1O)c1ccccc1 | -8.31 | -8.31*
CC(OC(=O)c1cccc(-n2cnnn2)c1)C(=O)Nc1ccc(F)cc1 (centres undefined) | / | i
O=C(CN(C(=O)c1cc2c(s1)CCC2)C1CCCC1)NCc1cccs1 | -7.14 | -7.14*
Cc1ccc(OCCC(=O)OCC(=O)NC(=O)c2ccccc2)cc1 | 0.07 | i
Cc1ccc(NC(=O)NC2CC(=O)N(c3ccc4c(c3)OCCO4)C2)cc1F (centres undefined) | 0.82 | i
CCc1ccc(NC(=O)CSc2nc3nc(C)cc(C)n3n2)cc1 | / | i
SMILES | KCNQ2 pot | KCNQ2 block
CCn1c(=O)c2ccccc2n2c(SCC(N)=O)nnc12 | 0.05 | i
COc1ccc(C2N(c3ccccc3)C(=O)C2(F)F)cc1OC (centres undefined) | / | i
Cc1ccc2c(c1)C1CN(C)CCC1N2C(=O)COc1ccc(N(C)C(=O)C(C)(C)C)cc1 (centres undefined) | / | i
COc1ccnc2c1c(=O)n(Cc1ccc(Cl)cc1Cl)c(=O)n2C | -5.9 | -5.9*
CC(Sc1nnc(-c2ccc(OC(F)F)cc2)n1N)C(=O)NCC1CCCO1 (centres undefined) | / | i
CC1(C)C(=S)N(Cc2ccccc2)c2ccccc21 | -6.58 | -6.58*
C=CCNC(=S)Nc1sc2c(c1C(=O)OCC)CC(C)(CC)OC2 (centres undefined) | 9.92* | i
C=C1SC(=Nc2ccccc2Cl)N(C(=O)c2sc3ccccc3c2Cl)C1(C)C | -5.78 | -5.78*
O=C(CN1C(=O)NC2(CCCC2)C1=O)NNC(=O)c1ccc(Br)cc1 | / | i
CN(C(=O)Cn1nnc(-c2ccccc2)n1)C1CCS(=O)(=O)C1 (centres undefined) | / | i
CCOc1ccccc1Nc1cc(C)c2cccc(C)c2n1 | -5.76 | -5.76*
Cc1ccc(NC(=O)c2cc(-c3ccc(C)o3)nc3ccccc23)cc1 | / | i
C/C(=N\Nc1nc2ccccc2[nH]1)c1ccc(Cl)s1 | 13.4* | i
Cc1nn(S(=O)(=O)c2ccc(Br)cc2)c(C)c1S(=O)(=O)N1CCOCC1 | / | i
O=C(CSc1nc(O)c(C2CCCCC2)c(=O)[nH]1)Nc1ccc(F)cc1 | 0.92 | i
CCOC(=O)C1(CCc2ccccc2)CCN(Cc2cccc3nccnc23)CC1 | -5.88 | -5.88*
Cc1ccccc1-n1nc2c(c1NC(=O)CC(C)C)CS(=O)C2 (centres undefined) | / | i
CC(=O)Nc1ccc(S(=O)(=O)Nc2cccc(-c3cn4cccnc4n3)c2)cc1 | 0.09 | i
O=C(COc1ccc(Br)cc1)N(Cc1ccccc1)c1ccccn1 | / | i
Cc1ccc(-c2c(CC(=O)O)c(C)nc3sc4c(c23)CCCC4)cc1 | / | i
Cc1ccc(S(=O)(=O)n2c(C)nc3ccccc32)cc1 | -7.28 | -7.28*
Cc1noc(C)c1COc1cccc(C(=O)NCCc2c[nH]c3ccccc23)c1 | 0.11 | i
Cc1ccc(COCC(CC(C)C)N2CCN(C(=O)c3cccc(C(F)(F)F)c3)CCC2=O)cc1 (centres undefined) | / | i
COc1ccc(S(=O)(=O)NCCSCc2ccco2)cc1C | / | i
CCc1c(C)nc2cc(-c3cccc(Br)c3)[nH]n2c1=O | 2.06 | i
SMILES | KCNQ2 pot | KCNQ2 block
CCN(CC(=O)Nc1ccc(NC(C)=O)cc1)C(=O)c1cc(S(=O)(=O)N2CCCCCC2)ccc1OC | 0.63 | i
Cc1cc(C)cc(OCCCCn2cncn2)c1 | 0.69 | i
COc1ccc(O)c(/C=N/NC(=O)CN2CCS(=O)(=O)CC2)c1 | 0.59 | i
N#Cc1c(-c2ccccc2F)cc(C2CC2)nc1SCC(=O)c1cccs1 | 11.7* | i
O=C(Cn1ncc2c(=O)oc3ccccc3c21)NCC1CCCO1 (centres undefined) | 1.48 | i
CC1Cc2ccccc2N1Cc1ccc([N+](=O)[O-])cc1 (centres undefined) | / | i
Cc1cccc(C(=O)NC(=S)NNC(=O)c2cccs2)c1 | 8.19* | i
Cc1ccc(C(C)C)c(OCCCN(C)Cc2ccccc2)c1 | / | i
CN1CCN(C(=O)CCc2nnc3ccc(N4CCC5(CC4)OCCO5)nn23)CC1 | 0.82 | i
CCCCc1ccc(NC(=O)COCC)cc1 | 1.3 | i
CCCOc1ccccc1Cn1c(=O)oc2ccccc21 | / | i
COc1ccc(OC)c(C(=O)NC2CCSc3ccccc32)c1 (centres undefined) | / | i
N#C/C(C(=O)N1CCCC1)=C1/N=C(N)c2ccccc21 | 0.06 | i
COC(=O)COc1ccc(C(=O)Cn2c(NCCCO)nc3ccccc32)cc1 | 0.45 | i
CCCOc1cccc(-c2cc(C(=O)N/N=C/c3cccnc3)c3ccccc3n2)c1 | -5.83 | -5.83*
Cc1oc(-c2ccccc2F)nc1CN1CCC(C(=O)NC2CCCCCCC2)CC1 | / | i

From PubChem
